# The supplement of paper PMC4466140
# Legend:
# Test in all cases: SPOT peptide array binding signal intensity (averaged, normalized) (arbitrary units (background-subtracted, floor 0; scale differs between SH3 domains)); higher = stronger binding of the SH3 domain to the peptide
# [1] = molecular target: AgAbp1
# In short: (§1)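 GST-fused SH3 domains, from four yeast species, were produced in E. coli BL21(DE3) and captured on glutathione Sepharose. Membranes of cellulose carrying synthetic 15-mer peptides, in which cysteines had been replaced by serines, were exposed to each domain at 10 μg/ml overnight at 4°C in TBS-based blocking buffer. After anti-GST antibody, an HRP anti-mouse secondary and luminol, spots were imaged and quantified using Genespotter. Binding signal is normalized and background-subtracted spot intensity, averaged over replicates, in arbitrary units that differ between domains.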
# [2] = molecular target: AgBbc1
# In short: as §1
# [3] = molecular target: AgBem1-D1
# In short: as §1
# [4] = molecular target: AgBzz1-D1
# In short: as §1
# [5] = molecular target: AgBzz1-D2
# In short: as §1
# [6] = molecular target: AgCyk3
# In short: as §1
# [7] = molecular target: AgFus1
# In short: as §1
# [8] = molecular target: AgHof1
# In short: as §1
# [9] = molecular target: AgHse1
# In short: as §1
# [10] = molecular target: AgLsb1
# In short: as §1
# [11] = molecular target: AgLsb4
# In short: as §1
# [12] = molecular target: AgMyo5
# In short: as §1
# [13] = molecular target: AgNbp2
# In short: as §1
# [14] = molecular target: AgRvs167
# In short: as §1
# [15] = molecular target: AgSho1
# In short: as §1
# [16] = molecular target: AgSla1-D1-D2
# In short: as §1
# [17] = molecular target: AgSla1-D3
# In short: as §1
# [18] = molecular target: CaAbp1-D1
# In short: as §1
# [19] = molecular target: CaAbp1-D2
# In short: as §1
# [20] = molecular target: CaBbc1
# In short: as §1
# [21] = molecular target: CaBem1-D1
# In short: as §1
# [22] = molecular target: CaBzz1-D1
# In short: as §1
# [23] = molecular target: CaBzz1-D2
# In short: as §1
# [24] = molecular target: CaCyk3
# In short: as §1
# [25] = molecular target: CaFus1
# In short: as §1
# [26] = molecular target: CaHof1
# In short: as §1
# [27] = molecular target: CaHse1
# In short: as §1
# [28] = molecular target: CaLsb1
# In short: as §1
# [29] = molecular target: CaLsb4
# In short: as §1
# [30] = molecular target: CaMyo5
# In short: as §1
# [31] = molecular target: CaNbp2
# In short: as §1
# [32] = molecular target: CaRvs167
# In short: as §1
# [33] = molecular target: CaRvs167-3
# In short: as §1
# [34] = molecular target: CaSho1
# In short: as §1
# [35] = molecular target: CaSla1-D1-D2
# In short: as §1
# [36] = molecular target: CaSla1-D3
# In short: as §1
# [37] = molecular target: ScAbp1
# In short: as §1
# [38] = molecular target: ScBbc1
# In short: as §1
# [39] = molecular target: ScBem1-D1
# In short: as §1
# [40] = molecular target: ScBzz1-D1
# In short: as §1
# [41] = molecular target: ScBzz1-D2
# In short: as §1
# [42] = molecular target: ScCyk3
# In short: as §1
# [43] = molecular target: ScFus1
# In short: as §1
# [44] = molecular target: ScHof1
# In short: as §1
# [45] = molecular target: ScHse1
# In short: as §1
# [46] = molecular target: ScLsb1
# In short: as §1
# [47] = molecular target: ScLsb2
# In short: as §1
# [48] = molecular target: ScLsb3
# In short: as §1
# [49] = molecular target: ScLsb4
# In short: as §1
# [50] = molecular target: ScMyo3
# In short: as §1
# [51] = molecular target: ScMyo5
# In short: as §1
# [52] = molecular target: ScNbp2
# In short: as §1
# [53] = molecular target: ScPex13
# In short: as §1
# [54] = molecular target: ScRvs167
# In short: as §1
# [55] = molecular target: ScSho1
# In short: as §1
# [56] = molecular target: ScSla1-D1-D2
# In short: as §1
# [57] = molecular target: ScSla1-D3
# In short: as §1
# [58] = molecular target: SpAbp1-D1
# In short: as §1
# [59] = molecular target: SpBbc1
# In short: as §1
# [60] = molecular target: SpBzz1-D1
# In short: as §1
# [61] = molecular target: SpBzz1-D2
# In short: as §1
# [62] = molecular target: SpCyk3
# In short: as §1
# [63] = molecular target: SpHof1
# In short: as §1
# [64] = molecular target: SpHof1-2
# In short: as §1
# [65] = molecular target: SpHof1-3
# In short: as §1
# [66] = molecular target: SpHse1
# In short: as §1
# [67] = molecular target: SpLsb1
# In short: as §1
# [68] = molecular target: SpLsb4
# In short: as §1
# [69] = molecular target: SpMyo1
# In short: as §1
# [70] = molecular target: SpNbp2
# In short: as §1
# [71] = molecular target: SpPex13
# In short: as §1
# [72] = molecular target: SpRvs167
# In short: as §1
# [73] = molecular target: SpSla1-D1-D2
# In short: as §1
# [74] = molecular target: SpSla1-D3
# In short: as §1
binder,measurement,setting,value
FFRRSELYLPNSSKA,SPOT peptide array binding signal intensity,[1],2
same,SPOT peptide array binding signal intensity,[2],3.75
same,SPOT peptide array binding signal intensity,[3],31.5
same,SPOT peptide array binding signal intensity,[4],26.5
same,SPOT peptide array binding signal intensity,[5],22.5
same,SPOT peptide array binding signal intensity,[6],≤ 0
same,SPOT peptide array binding signal intensity,[7],162
same,SPOT peptide array binding signal intensity,[8],25
same,SPOT peptide array binding signal intensity,[9],1000
same,SPOT peptide array binding signal intensity,[10],1.75
same,SPOT peptide array binding signal intensity,[11],47.5
same,SPOT peptide array binding signal intensity,[12],7.25
same,SPOT peptide array binding signal intensity,[13],11
same,SPOT peptide array binding signal intensity,[14],1.67
same,SPOT peptide array binding signal intensity,[15],25
same,SPOT peptide array binding signal intensity,[16],122
same,SPOT peptide array binding signal intensity,[17],5.5
same,SPOT peptide array binding signal intensity,[18],70
same,SPOT peptide array binding signal intensity,[19],51.5
same,SPOT peptide array binding signal intensity,[20],0.25
same,SPOT peptide array binding signal intensity,[21],9
same,SPOT peptide array binding signal intensity,[22],95
same,SPOT peptide array binding signal intensity,[23],32.2
same,SPOT peptide array binding signal intensity,[24],≤ 0
same,SPOT peptide array binding signal intensity,[25],624
same,SPOT peptide array binding signal intensity,[26],≤ 0
same,SPOT peptide array binding signal intensity,[27],3
same,SPOT peptide array binding signal intensity,[28],0.5
same,SPOT peptide array binding signal intensity,[29],13
same,SPOT peptide array binding signal intensity,[30],14.2
same,SPOT peptide array binding signal intensity,[31],89
same,SPOT peptide array binding signal intensity,[32],4.5
same,SPOT peptide array binding signal intensity,[33],16.2
same,SPOT peptide array binding signal intensity,[34],318
same,SPOT peptide array binding signal intensity,[35],≤ 0
same,SPOT peptide array binding signal intensity,[36],≤ 0
same,SPOT peptide array binding signal intensity,[37],47
same,SPOT peptide array binding signal intensity,[38],≤ 0
same,SPOT peptide array binding signal intensity,[39],18
same,SPOT peptide array binding signal intensity,[40],11
same,SPOT peptide array binding signal intensity,[41],20
same,SPOT peptide array binding signal intensity,[42],24
same,SPOT peptide array binding signal intensity,[43],206
same,SPOT peptide array binding signal intensity,[44],1
same,SPOT peptide array binding signal intensity,[45],1290
same,SPOT peptide array binding signal intensity,[46],6.25
same,SPOT peptide array binding signal intensity,[47],2
same,SPOT peptide array binding signal intensity,[48],34.5
same,SPOT peptide array binding signal intensity,[49],8
same,SPOT peptide array binding signal intensity,[50],3.5
same,SPOT peptide array binding signal intensity,[51],8.5
same,SPOT peptide array binding signal intensity,[52],42.5
same,SPOT peptide array binding signal intensity,[53],≤ 0
same,SPOT peptide array binding signal intensity,[54],3.17
same,SPOT peptide array binding signal intensity,[55],201
same,SPOT peptide array binding signal intensity,[56],12
same,SPOT peptide array binding signal intensity,[57],0.5
same,SPOT peptide array binding signal intensity,[58],45
same,SPOT peptide array binding signal intensity,[59],≤ 0
same,SPOT peptide array binding signal intensity,[60],111
same,SPOT peptide array binding signal intensity,[61],≤ 0
same,SPOT peptide array binding signal intensity,[62],≤ 0
same,SPOT peptide array binding signal intensity,[63],65.2
same,SPOT peptide array binding signal intensity,[64],6.75
same,SPOT peptide array binding signal intensity,[65],455
same,SPOT peptide array binding signal intensity,[66],552
same,SPOT peptide array binding signal intensity,[67],0.75
same,SPOT peptide array binding signal intensity,[68],7
same,SPOT peptide array binding signal intensity,[69],9
same,SPOT peptide array binding signal intensity,[70],3
same,SPOT peptide array binding signal intensity,[71],10
same,SPOT peptide array binding signal intensity,[72],6.67
same,SPOT peptide array binding signal intensity,[73],≤ 0
same,SPOT peptide array binding signal intensity,[74],35
